Measurements reported in the supplement of paper PMC11732987, “Enantioselective OTUD7B fragment discovery through chemoproteomics screening and high-throughput optimisation” (Communications Chemistry, 2025).

Legend:
Test in all cases: log2 ratio of Biotin-Ahx-Ub-VS probe labelling (fragment/DMSO); higher = less target engagement (more negative = stronger competition), active = hit call of the paper (q ≤ 0.05, log2 ratio ≤ -1)
Details in all cases: compound concentration: 200 uM; treatment time: 3 h
USP19 = biological target: T1, USP19 (UniProt O94966)
T1 sequence (whole entry): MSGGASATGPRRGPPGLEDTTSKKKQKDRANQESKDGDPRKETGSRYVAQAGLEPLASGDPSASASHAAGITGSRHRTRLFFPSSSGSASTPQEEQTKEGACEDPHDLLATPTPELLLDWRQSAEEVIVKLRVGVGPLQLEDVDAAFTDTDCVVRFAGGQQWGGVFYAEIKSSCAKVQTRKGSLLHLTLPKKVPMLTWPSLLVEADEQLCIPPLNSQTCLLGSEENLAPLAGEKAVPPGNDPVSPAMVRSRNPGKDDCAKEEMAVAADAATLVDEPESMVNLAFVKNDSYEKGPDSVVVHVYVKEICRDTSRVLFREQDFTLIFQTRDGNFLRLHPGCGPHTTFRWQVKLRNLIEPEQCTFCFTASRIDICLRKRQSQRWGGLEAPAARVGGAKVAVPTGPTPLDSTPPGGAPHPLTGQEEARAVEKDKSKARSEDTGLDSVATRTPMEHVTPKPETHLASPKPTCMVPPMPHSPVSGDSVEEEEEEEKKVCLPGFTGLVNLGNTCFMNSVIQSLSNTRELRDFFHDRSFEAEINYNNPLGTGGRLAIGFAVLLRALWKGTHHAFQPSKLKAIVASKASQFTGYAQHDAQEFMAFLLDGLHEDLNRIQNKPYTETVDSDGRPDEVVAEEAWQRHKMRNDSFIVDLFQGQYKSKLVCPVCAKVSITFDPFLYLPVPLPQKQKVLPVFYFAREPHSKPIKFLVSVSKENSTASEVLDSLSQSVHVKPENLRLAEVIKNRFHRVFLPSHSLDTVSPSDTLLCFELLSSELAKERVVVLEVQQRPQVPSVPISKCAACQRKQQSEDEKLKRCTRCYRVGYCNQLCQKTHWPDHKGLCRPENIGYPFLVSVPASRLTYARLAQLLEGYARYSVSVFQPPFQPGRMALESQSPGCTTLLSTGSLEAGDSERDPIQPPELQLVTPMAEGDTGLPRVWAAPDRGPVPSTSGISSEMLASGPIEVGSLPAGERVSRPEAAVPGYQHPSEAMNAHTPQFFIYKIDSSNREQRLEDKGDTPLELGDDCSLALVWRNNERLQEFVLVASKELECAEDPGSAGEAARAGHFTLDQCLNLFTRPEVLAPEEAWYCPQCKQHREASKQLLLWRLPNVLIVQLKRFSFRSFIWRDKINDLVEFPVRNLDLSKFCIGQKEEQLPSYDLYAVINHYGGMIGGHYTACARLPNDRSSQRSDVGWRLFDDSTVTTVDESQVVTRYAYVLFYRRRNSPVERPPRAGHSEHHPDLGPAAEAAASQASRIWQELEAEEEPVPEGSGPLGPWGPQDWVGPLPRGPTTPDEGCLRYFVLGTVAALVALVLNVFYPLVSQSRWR
Outline: (§1)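 Labelling with Biotin-Ahx-Ub-VS (0.5 µM final, 1 h) followed a 3 h triplicate treatment of HEK293T lysate (495 µg per sample, Tris/CHAPS/IGEPAL buffer with protease inhibitors) with fragment at 200 µM or vehicle. Labelled DUBs were NeutrAvidin-enriched, digested with LysC and trypsin, and run by diaPASEF LC-MS/MS. The values, average log2 fragment/vehicle ratios by unpaired t-test, come from global-median-normalised Spectronaut label-free quantities. Proteins with ≥2 unique peptides were used.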

USP22 = biological target: T2, USP22 (UniProt Q9UPT9)
T2 sequence (whole entry): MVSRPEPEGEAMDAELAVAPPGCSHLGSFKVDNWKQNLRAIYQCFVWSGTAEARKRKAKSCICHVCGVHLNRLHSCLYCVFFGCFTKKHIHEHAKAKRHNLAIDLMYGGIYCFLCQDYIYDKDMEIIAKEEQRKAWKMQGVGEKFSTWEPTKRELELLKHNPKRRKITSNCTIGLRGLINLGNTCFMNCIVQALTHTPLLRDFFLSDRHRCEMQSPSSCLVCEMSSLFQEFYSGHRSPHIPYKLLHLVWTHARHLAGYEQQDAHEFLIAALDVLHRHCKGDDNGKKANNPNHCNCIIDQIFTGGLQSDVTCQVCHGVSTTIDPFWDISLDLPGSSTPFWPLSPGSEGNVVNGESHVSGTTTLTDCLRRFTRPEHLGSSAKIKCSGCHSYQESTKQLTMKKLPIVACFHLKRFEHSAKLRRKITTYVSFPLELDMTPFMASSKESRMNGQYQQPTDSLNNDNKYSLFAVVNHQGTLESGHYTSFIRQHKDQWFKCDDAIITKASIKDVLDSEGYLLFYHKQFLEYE
Outline: as §1

USP24 = USP24 (UniProt Q9UPU5)
Sequence of USP24 (Q9UPU5 whole entry): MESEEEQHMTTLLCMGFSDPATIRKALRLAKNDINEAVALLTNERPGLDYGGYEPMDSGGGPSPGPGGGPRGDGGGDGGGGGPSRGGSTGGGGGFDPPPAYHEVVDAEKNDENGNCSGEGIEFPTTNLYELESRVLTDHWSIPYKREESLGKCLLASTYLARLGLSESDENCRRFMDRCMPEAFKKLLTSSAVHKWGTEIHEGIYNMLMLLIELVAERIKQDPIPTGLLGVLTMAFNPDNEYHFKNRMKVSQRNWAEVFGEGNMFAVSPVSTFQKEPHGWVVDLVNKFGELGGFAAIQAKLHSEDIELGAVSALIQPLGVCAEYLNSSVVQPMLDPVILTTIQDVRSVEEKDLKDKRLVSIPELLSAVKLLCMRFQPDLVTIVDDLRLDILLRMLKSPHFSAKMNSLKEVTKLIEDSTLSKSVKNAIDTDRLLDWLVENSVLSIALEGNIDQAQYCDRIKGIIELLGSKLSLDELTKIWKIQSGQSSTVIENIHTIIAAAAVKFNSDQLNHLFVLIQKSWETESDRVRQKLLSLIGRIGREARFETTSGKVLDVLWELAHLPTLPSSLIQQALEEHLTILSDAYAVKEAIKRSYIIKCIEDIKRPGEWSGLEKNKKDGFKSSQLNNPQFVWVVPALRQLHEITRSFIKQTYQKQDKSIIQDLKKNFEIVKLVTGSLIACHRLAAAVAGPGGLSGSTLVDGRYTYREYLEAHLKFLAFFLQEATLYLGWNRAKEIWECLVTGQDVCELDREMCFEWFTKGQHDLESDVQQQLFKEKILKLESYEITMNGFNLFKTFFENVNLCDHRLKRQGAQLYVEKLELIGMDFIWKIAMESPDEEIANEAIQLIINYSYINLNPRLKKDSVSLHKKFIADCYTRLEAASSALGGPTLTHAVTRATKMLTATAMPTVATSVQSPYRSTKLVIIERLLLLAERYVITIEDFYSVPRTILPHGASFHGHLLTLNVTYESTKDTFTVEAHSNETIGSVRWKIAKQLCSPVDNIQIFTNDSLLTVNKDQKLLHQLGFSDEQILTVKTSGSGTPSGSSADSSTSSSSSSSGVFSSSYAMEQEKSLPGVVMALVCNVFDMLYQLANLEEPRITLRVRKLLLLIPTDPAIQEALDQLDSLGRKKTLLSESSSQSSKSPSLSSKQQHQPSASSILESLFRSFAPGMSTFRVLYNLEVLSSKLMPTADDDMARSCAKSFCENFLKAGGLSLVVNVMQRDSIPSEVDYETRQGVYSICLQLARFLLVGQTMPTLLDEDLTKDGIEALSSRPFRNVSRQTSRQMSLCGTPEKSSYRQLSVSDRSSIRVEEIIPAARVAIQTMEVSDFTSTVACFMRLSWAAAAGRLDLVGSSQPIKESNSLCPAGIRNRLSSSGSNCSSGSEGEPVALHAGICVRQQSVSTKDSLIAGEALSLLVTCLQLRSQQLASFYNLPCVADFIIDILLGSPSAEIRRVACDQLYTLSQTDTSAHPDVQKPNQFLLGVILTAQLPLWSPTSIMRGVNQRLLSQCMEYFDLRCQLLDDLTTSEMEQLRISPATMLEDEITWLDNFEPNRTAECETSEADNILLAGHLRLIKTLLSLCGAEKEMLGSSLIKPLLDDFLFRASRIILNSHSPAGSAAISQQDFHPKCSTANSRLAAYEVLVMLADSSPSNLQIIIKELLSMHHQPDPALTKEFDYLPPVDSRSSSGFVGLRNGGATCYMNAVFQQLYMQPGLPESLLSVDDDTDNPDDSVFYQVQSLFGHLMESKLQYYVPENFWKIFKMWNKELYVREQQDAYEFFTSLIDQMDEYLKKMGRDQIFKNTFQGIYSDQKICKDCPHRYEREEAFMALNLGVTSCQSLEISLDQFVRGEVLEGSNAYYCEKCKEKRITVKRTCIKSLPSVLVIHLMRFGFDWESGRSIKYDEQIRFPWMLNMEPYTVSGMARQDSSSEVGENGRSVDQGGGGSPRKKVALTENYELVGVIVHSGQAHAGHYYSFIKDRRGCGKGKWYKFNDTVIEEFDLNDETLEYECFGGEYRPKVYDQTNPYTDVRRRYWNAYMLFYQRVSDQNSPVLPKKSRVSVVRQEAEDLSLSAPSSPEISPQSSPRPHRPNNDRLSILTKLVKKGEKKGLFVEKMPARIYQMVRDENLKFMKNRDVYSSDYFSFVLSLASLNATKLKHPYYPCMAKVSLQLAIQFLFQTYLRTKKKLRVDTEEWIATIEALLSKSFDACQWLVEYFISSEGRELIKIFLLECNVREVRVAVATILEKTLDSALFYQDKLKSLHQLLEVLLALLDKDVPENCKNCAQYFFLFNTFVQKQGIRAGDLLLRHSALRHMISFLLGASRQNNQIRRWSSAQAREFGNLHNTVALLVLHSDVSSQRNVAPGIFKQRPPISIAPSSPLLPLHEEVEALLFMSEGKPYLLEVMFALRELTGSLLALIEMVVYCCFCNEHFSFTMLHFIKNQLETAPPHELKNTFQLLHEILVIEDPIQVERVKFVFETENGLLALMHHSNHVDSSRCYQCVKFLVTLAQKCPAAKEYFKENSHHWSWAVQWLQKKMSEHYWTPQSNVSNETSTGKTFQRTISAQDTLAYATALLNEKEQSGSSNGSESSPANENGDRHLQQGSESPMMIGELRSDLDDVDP
Outline: as §1

USP25 = biological target: T3, USP25 (UniProt Q9UHP3)
T3 sequence (whole entry): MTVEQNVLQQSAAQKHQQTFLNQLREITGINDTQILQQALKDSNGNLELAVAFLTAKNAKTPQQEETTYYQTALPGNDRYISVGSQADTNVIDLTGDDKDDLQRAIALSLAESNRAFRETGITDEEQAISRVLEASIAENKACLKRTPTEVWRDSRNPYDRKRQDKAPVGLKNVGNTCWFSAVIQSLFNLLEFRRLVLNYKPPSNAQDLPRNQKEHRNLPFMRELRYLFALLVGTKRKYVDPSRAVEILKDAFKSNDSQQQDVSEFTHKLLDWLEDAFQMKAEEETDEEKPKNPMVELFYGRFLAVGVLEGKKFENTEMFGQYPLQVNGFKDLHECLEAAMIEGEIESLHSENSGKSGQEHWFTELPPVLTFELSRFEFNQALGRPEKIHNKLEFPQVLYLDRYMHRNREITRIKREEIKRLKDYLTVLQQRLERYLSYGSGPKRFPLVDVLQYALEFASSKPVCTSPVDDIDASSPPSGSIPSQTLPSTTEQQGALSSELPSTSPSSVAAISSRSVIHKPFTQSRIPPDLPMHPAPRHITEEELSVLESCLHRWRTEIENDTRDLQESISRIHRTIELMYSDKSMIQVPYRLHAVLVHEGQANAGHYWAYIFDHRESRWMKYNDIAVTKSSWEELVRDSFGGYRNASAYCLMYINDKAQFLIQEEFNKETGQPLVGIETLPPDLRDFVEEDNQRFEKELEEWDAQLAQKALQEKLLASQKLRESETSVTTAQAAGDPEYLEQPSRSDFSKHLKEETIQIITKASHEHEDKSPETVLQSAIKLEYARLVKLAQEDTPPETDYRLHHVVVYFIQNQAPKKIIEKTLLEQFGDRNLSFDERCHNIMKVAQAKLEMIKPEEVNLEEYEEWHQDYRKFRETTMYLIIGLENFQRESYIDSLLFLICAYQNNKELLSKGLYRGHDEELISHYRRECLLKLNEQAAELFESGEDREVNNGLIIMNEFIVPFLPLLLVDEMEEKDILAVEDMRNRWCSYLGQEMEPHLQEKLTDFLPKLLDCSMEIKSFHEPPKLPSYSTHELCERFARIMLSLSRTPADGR
Outline: as §1

USP28 = biological target: T4, USP28 (UniProt Q96RU2)
T4 sequence (whole entry): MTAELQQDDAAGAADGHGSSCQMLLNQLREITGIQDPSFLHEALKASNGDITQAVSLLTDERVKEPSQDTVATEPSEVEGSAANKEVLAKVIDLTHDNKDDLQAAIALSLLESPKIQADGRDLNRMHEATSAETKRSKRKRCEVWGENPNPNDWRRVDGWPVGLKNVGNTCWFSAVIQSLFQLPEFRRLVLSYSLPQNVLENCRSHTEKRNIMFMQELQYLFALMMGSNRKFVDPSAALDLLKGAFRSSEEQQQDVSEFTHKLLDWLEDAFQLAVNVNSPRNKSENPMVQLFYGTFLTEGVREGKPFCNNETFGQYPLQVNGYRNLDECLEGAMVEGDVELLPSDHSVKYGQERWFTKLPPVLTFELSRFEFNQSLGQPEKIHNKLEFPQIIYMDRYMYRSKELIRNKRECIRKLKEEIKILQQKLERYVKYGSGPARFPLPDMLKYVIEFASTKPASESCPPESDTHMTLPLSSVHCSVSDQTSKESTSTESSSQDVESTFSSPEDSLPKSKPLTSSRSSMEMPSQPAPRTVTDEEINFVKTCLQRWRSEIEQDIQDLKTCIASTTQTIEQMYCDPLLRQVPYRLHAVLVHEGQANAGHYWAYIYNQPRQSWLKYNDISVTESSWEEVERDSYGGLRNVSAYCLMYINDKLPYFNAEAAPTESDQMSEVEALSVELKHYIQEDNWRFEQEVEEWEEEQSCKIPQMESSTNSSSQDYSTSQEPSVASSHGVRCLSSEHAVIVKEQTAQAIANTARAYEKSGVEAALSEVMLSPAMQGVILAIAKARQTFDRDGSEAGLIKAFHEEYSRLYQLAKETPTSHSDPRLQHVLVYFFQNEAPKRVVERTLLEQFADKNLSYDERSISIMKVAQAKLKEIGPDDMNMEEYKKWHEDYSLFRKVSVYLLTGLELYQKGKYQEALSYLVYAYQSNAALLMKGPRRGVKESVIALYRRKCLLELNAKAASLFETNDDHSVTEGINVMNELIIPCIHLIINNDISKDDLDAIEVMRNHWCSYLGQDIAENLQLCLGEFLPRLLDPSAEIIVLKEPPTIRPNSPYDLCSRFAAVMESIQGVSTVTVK
Outline: as §1

Measured: log2 ratio of Biotin-Ahx-Ub-VS probe labelling

Cl.Cn1nc2c(c1CNC(=O)CCl)CCCC2
inactive: USP19 0.00104 | USP22 -0.0746 | USP24 -0.0442 | USP25 -0.147 | USP28 -0.325
